Data reported in ChEMBL document CHEMBL3988442, “University of Dundee, Small-Polar-MMV Screening Library” (2021).

Molecular target: AMP-activated protein kinase, AMPK (Homo sapiens) (UniProt P54646+O43741+P54619+Q9UGJ0+Q9Y478+Q13131+Q9UGI9)
Assay: AMP-dependent Kinase enzyme assay. An in vitro enzyme assay that detects ADP turnover that is directly proportional to AMPK activity. This uses naive AMPK that is activated during the assay with MK-8722
Assay type: functional
Parameters: scale not given: direction of the effect not stated beside the values
Details: 30 µM

Row | SMILES | Percent Effect
1 | C[C@@H]1CN(C(=O)C2(Cn3cccn3)CC2)CC[C@@]1(O)C1CCOCC1 | 6.2%
2 | CCC1(CC)CC(=O)N(CC(O)c2cc(F)ccc2F)C1=O (centres undefined) | 11.8%
3 | O=C(c1cscn1)N1CCc2[nH]nc(Nc3ccccc3)c2C1 | 10.9%
4 | Cc1noc(CCCC(=O)N2CCNC(=O)C2)n1 | -2.32%
5 | Cc1cc(C(=O)NC2CCN(c3nnc(C)c(C)c3C#N)CC2)no1 | -21.4%
6 | Cc1nn(C)c(C)c1CCC(=O)NCC1(C(N)=O)CCOCC1 | 1.16%
7 | O=C(NCCc1cccnc1)c1ccc2nccn2c1 | 0.0619%
8 | CCS(=O)(=O)N1CCN(C(C)c2ncc(-c3ccccc3)o2)CC1 (centres undefined) | -3.96%
9 | CN1CCN(C(=O)C2(NC(N)=O)CCCCC2)Cc2ccccc21 | 0.804%
10 | CC(C)(C)C(=O)NCCc1cc(N2CCOCC2)nc(NC2CC2)n1 | 17.4%
11 | CCC[C@H]1CN(Cc2cc(C#N)n(C)c2C)C[C@@H]1N(C)C | 2.21%
12 | CC1(C)OC(=O)N(CC(=O)N2CCC(c3ccccc3Cl)C2)C1=O (centres undefined) | 8.7%
13 | Cc1noc(C(C)N2CCN(Cc3noc(C4CC4)n3)CC2)n1 (centres undefined) | 3.22%
14 | O=C1CC2(CCCC2)CC(=O)N1CCn1cnnc1 | 5.88%
15 | COc1ccc(N2CCN(C(=O)CCCc3cn[nH]c3)CC2=O)cc1 | -3.84%
16 | CC(C)(C)c1n[nH]cc1CNC1CCC(C(F)(F)F)CC1 (centres undefined) | 3.78%
17 | CN(Cc1cn(CC2CCNCC2)nn1)CC1CCCCO1 (centres undefined) | 7.46%
18 | CSCC(C)(O)CNS(=O)(=O)c1ccc(Br)cc1 (centres undefined) | -4.9%
19 | Cc1ccc(N2C[C@@H]3CN(C(=O)NC4CCCC4)C[C@]3(C(=O)O)C2)nn1 | -1.71%
20 | CCc1ncc2c(n1)CN(Cc1nc(-c3ccco3)oc1C)CC2 | -22.8%
21 | Cc1noc(C)c1CCCNC(=O)Nc1cccc([S+](C)[O-])c1 (centres undefined) | 4.42%
22 | COC(=O)C1CCN(C(=O)Cn2ccc(-c3ccc(F)cc3)n2)CC1 | -0.768%

Row | SMILES | Percent Effect
23 | CN(C)c1nc(CNC(=O)Nc2cccc([S+](C)[O-])c2)cs1 (centres undefined) | 5.35%
24 | CCCOc1ccc2c(c1)OCC(CNC1CCc3ncnn3C1)=C2 (centres undefined) | 10.2%
25 | CS(=O)(=O)N1CCN(C(=O)c2cncs2)CC(C(N)=O)C1 (centres undefined) | 9.41%
26 | Cc1ccccc1NC(=O)CCNC(=O)c1ccoc1 | -10.8%
27 | CCCn1cc(-c2cc(C(=O)N(C)C)c3cccc(C)c3n2)cn1 | 7.04%
28 | CC(=O)NCc1ccc(C(=O)N2CCCc3c(F)ccc(C)c32)cc1 | -0.0493%
29 | COc1ccc(NCCC(=O)NCc2cccnc2N(C)C)cc1 | 22.9%
30 | CN1CCN([C@H]2CCN(C(=O)c3nn(C)cc3Cl)C[C@H]2CCCO)CC1 | 4.08%
31 | COCC1CCCN(c2cncc(OCc3ccccc3)n2)C1 (centres undefined) | 1.9%
32 | Cc1nccc(CNC(=O)NC(c2ncc(C)s2)C2CC2)n1 (centres undefined) | 0.262%
33 | CCN1CCC(CC(=O)NCCc2nc(C)cc(C)n2)CC1 | 1.66%
34 | CCCN1C(=O)[C@H]2CC[C@@H]1CN(S(=O)(=O)c1cccc(Cl)c1)C2 | 7.5%
35 | CCc1c(C)nn2c(O)cc(C3CCN(C(=O)c4cnn(C)c4)C3)nc12 (centres undefined) | 5.68%
36 | NCC(CO)Cc1cccc(OC(F)(F)F)c1 (centres undefined) | -3.22%
37 | Cc1ccc2nc(C(=O)N3CC(n4nc(C)cc4C)C3)cn2c1 | -4.01%
38 | COCc1ncc(CN2CCC3(CCNCC3)CC2)cn1 | -3.83%
39 | O=C(c1nc(N2CCCC2)ncc1Cl)N1CCN(Cc2ccsc2)CC1 | 7.12%
40 | CN1CCN(C)C(CNc2c(C#N)cnc3ccc(Cl)cc23)C1 (centres undefined) | 8.02%
41 | O=C(c1cccc2ccnn12)N1CCCC1Cn1cccn1 (centres undefined) | -1.71%
42 | CCOCCN1CCN(c2ccc(C#N)cn2)CC1 | 1.16%
43 | COc1cc(COCC2CCN(Cc3ccccn3)CC2)cc(OC)c1 | -0.77%
44 | COCCCS(=O)(=O)N1CCN(Cc2cccn2C)CC1 | 2.25%
